# An excerpt weighted towards active compounds, which were near 6.5% of everything screened.
# FMDV inh = foot and mouth disease virus antiviral activity; AID 1159524; Potency, µM (titrated, usually from 57.9 µM), for the others: at the highest dose activity change, negative = inhibition, usual class: inhibitors; 410,000 tested, 1.2% active; FMDV antiviral cell-based qHTS; calls by dose curve; tested in HEK293T cells; also: read-out not given here; potency is read from the fitted curve at half-maximal effect; nearly all actives have a fitted effect of over 45% in size
# Lassa entry inh = blocks Lassa virus binding to or entry into cells; Lassa virus pseudotype entry inhibition, cell reporter; Potency, µM (titrated, usually from 37.9 µM), without a hit: at the highest dose activity change, negative = inhibition, actives largely listed as inhibitors; 300,000 tested, 1.2% active; AID 540256; calls by dose curve; tested in HEK293 cells; also: potency is read from the fitted curve at half-maximal effect; nearly all actives have a fitted effect of over 50% in size
# Vaccinia mCherry = vaccinia inhibition (mCherry reporter); 310,000 tested, 0.63% active; AID 720579; Vaccinia virus mCherry reporter infection, fluorescence; Potency, µM (titrated, usually from 36.5 µM), without a hit: top-dose activity change, negative = inhibition, hits mostly inhibitors; calls by dose curve; tested in A549 cells; also: potency is read from the fitted curve at half-maximal effect; nearly all actives have a fitted effect of over 35% in size
# Marburg entry inh = inhibitors of Marburg virus binding or cell entry | Marburg virus pseudotyped entry inhibition, cell reporter | Potency, µM (titrated, usually from 37.8 µM), for inactives: at the top dose activity change, negative = inhibition, usual class: inhibitors | 300,000 tested, 1.8% active; calls by dose curve; tested in HEK293 cells; also: potency is read from the fitted curve at half-maximal effect
# VACV Venus inh = inhibitors of vaccinia virus (Venus reporter); Potency, µM (series often up to 36.5 µM), without a hit: at the highest dose activity change, negative = inhibition, actives largely listed as inhibitors; 330,000 tested, 0.46% active; Vaccinia virus Venus reporter expression, fluorescence; calls by dose curve; tested in A549 cells; also: potency is read from the fitted curve at half-maximal effect; nearly all actives have a fitted effect of over 30% in size
# HCMV antiviral = blocks human cytomegalovirus replication; 410,000 tested, 4.5% active; HFF cells, HCMV-luciferase reporter, 72 h; hits give low values; activity change, negative = inhibition, % at 57.5 µM; in the data active = activity change below about -60%; inconclusive = no clear call, values can overlap the other calls; inactive = above about -39%
#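 Screen run at 2 compound doses on HFFs infected with reporter HCMV, MOI 1 PFU/cell. Luciferase activity from cell lysates at 72 h post infection gave inhibition relative to buffer-only and Salinomycin wells.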
# The depositor's hits bear a star; i = inactive; ? = inconclusive; nt = no result given; ! = not active in a repeat; [ ] = remark or other dose. % is scaled to controls: 0 for no effect and ±100 for the full control effect.
SMILES,FMDV inh,Lassa entry inh,Vaccinia mCherry,Marburg entry inh,VACV Venus inh,HCMV antiviral
C[C@H](CO)N1C[C@H](C)[C@@H](CN(C)S(=O)(=O)c2ccccc2)Oc2ccc(NC(=O)Nc3ccccc3)cc2C1=O,-14.5%,nt,?,nt,10µM*,-73.5*
CN(Cc1ccco1)C(=O)C1CCN(c2nnc(-n3cccc3)s2)CC1,-3.0%,nt,nt,nt,nt,-11.1
N#CCC(=O)Nc1ccc(C(=O)OCC(=O)NC(=O)Cc2ccccc2)cc1,46.8%,14.3%,-11.1%,-2.2%,3.2%,-12.7
Cc1ccccc1NC(=O)N[C@H]1CC[C@@]23CCCN2C(=O)CCC[C@H]3[C@H]1C,nt,nt,nt,nt,nt,-7.4
Cc1cccc(C)c1-n1nnnc1C1c2ccccc2C(=O)N1CCCN1CCOCC1 (centres undefined),-11.5%,nt,-0.9%,nt,-4.8%,-5.3
Cc1coc2c1C(=O)C(=O)c1c-2ccc2c(C)cccc12,?,nt,?,nt,7.08µM*,nt
O=[N+]([O-])c1ccc2oc(-c3ccccc3)nc2c1,53.3%,nt,-6.7%,11.8%[46.1 µM],3.4%,44.5
CCn1nnnc1NC(=O)c1cccc(OC)c1,47.8%,nt,0.3%,?,-4.3%,146.2
CN(Cc1cccc(-c2ccncc2)c1)C(=O)Oc1ccccc1Cl,20µM*,nt,i,nt,-11.7%,nt
CC1(C)Cc2c(sc3ncnc(NNC(=S)NCc4ccccc4)c23)CO1,-3.9%,0.116µM*,-10.3%,?,-29.5%,-5.5
COc1c(C)oc2cc(O)ccc2c1=O,-13.1%,9.2%,-4.8%,-25.1%,-11.5%,0.1
C=CCc1cc(Cl)ccc1OCCCNC(C)C,-8.7%,?,i,?,-6.0%,-25.5
NC1=NC[C@H](Cc2ccccc2)N1CCCCC1CCCCC1,?,nt,?,nt,?,-31.1
O=C1c2ccccc2C(=O)N1CCCCc1cn(C[C@H]2CC[C@@H]([C@@H]3CC[C@H](Cn4cc(CCCCN5C(=O)c6ccccc6C5=O)nn4)O3)O2)nn1,25.1µM*,nt,-8.7%,nt,-3.7%,11.9
CSc1ccccc1OCc1cc(C(=O)NC(C)c2cnn(C)c2)no1 (centres undefined),10.2%,6.7%,-21.5%,17.4%,-14.8%,71.3
O=C(c1cccc([N+](=O)[O-])c1)N1CCN(c2cccc(Cl)c2)CC1,?,?,i,-6.6%,-27.9%,5.7
C[C@H]1CC[C@]2(NC1)O[C@H]1C[C@H]3[C@@H]4CC[C@H]5C[C@@H](O)CC[C@]5(C)[C@H]4CC[C@]3(C)[C@H]1[C@@H]2C,-8.9%,nt,-17.1%,nt,-8.5%,nt
COc1cc(/C=C2\SC(=Nc3ccccc3)N(CCc3c[nH]c4ccccc34)C2=O)ccc1OC(C)C(=O)O (centres undefined),0.0%,0.0%,-15.0%,-1.3%,1.9%,-32.1
CC(Oc1ccc(Br)cc1)C(=O)NCCCN1CCCC1=O (centres undefined),3.3%,17.5%,i,-4.7%,-3.2%,-15.0
O=C(CCNS(=O)(=O)c1ccc(Br)cc1)NNC(=O)C1COc2ccccc2O1 (centres undefined),-8.8%,?,-4.6%,3.1%[46.1 µM],-3.1%,-16.3
S=C(NC1CC1)NC1CCCc2ccccc21 (centres undefined),-3.5%,4.6%,nt,21.1%,nt,-61.6*
Cc1cccc2c1NC(=O)C2(c1ccc(O)cc1)c1ccc(O)cc1,-18.2%,-13.1%,nt,-11.3%,-24.6%,-7.4
O=C(CCCCC(=O)NN=Cc1ccccc1O)NN=Cc1ccccc1O,5.3%,?,3.16µM*,?,-12.8%,11.6
Cc1ccc2c(c1)CN(CCNC(=O)c1n[nH]c3c1CCCC3)CC(C)O2 (centres undefined),2.6%,nt,-9.7%,nt,-5.7%,nt
C[C@]12CC[C@@H](O)CC1=CCC1C2CC[C@@]2(C)C1CC[C@@H]2N (some centres undefined),-9.6%,-4.2%[46.1 µM],i,-0.8%[46.1 µM],-8.6%,-25.3
SMILES,FMDV inh,Lassa entry inh,Vaccinia mCherry,Marburg entry inh,VACV Venus inh,HCMV antiviral
Cc1ccc(C[n+]2c(-c3ccc(C)cc3)cc(-c3ccc(C)cc3)cc2-c2ccc(C)cc2)cc1,?,nt,?,nt,3.55µM*,nt
Cc1nc2ccc3nc(NC(=O)c4ccc(S(=O)(=O)N5CCOCC5)cc4)sc3c2s1,12.4%,14.0%[14.3 µM],-8.1%,-12.1%,-3.9%,8.6
Nc1ccc(C(=O)N/N=C\c2cc(N=Nc3cccc4ccccc34)ccc2O)cc1,15.0%,?,nt,16.4µM*,nt,-102.0*
Cc1ccc(Cl)cc1N1CCN(C(=O)C2CCN(S(=O)(=O)c3c(C)nn(C)c3C)CC2)CC1,31.6µM*,?,-8.7%,?,-24.5%,-36.5
Cc1ccc(S(C)(=O)=NS(=O)(=O)c2cccc3nsnc23)cc1 (centres undefined),14.1%,-7.0%[46.1 µM],-14.7%,-0.5%[46.1 µM],-9.0%,-16.5
CC(=O)c1ccc(OCCCC(=O)NC2CCCc3ccccc32)cc1 (centres undefined),-1.3%,26.4%,i,7.1%,-12.6%,-85.8*
CN1CCN(C2=C(Cl)C(=O)N(CCc3ccccc3)C2=O)CC1,21.4%,-17.0%,nt,-0.8%,nt,-68.4*
CC(C)c1ccc2c(c1)C(N1CCN(C)CC1)Cc1cccnc1S2 (centres undefined),-21.0%,-9.6%[46.1 µM],-4.8%,11.2µM*,-10.6%,4.0
CC(C)Oc1cccc(Nc2nccc3c2cc(-c2ccc(C(=O)N(C)C)cc2)n3C)c1,nt,nt,nt,nt,nt,23.5
Cc1c(C(=O)Nc2cccc(C(F)(F)F)c2)oc2ccc(S(=O)(=O)N3CCC4(CC3)OCCO4)cc12,15.8µM*,28.6%[46.1 µM],-14.8%,nt,-25.3%,-11.1
CCCCOP(=O)(c1ccc(N(C)C)cc1)C(O)c1c(Cl)cccc1Cl (centres undefined),71.4%,-2.8%,-18.7%,2.0%,-10.6%,-75.8*
O=C(NC1CCN(Cc2ccccc2)CC1)c1ccccc1OCc1ccccc1,?,nt,nt,nt,nt,-13.8
CCOC(=O)C1(Cc2cccc(OC)c2)CCN(CC=C(C)C)CC1,-27.3%,nt,nt,nt,nt,-33.3
Cc1ccc2nc(-c3ccc(NC(=S)NC(=O)C(C)C)cc3)sc2c1,nt,0.4%,-1.5%,12.7%,-12.3%,92.1
COc1ccc(-n2c(-c3ccccc3)c[n+]3c2CCC3)cc1,?,?,-1.1%,?,-26.6%,-78.0*
CCC(C)(C)n1nnnc1C(c1cc2cc(C)cc(C)c2[nH]c1=O)N1CCN(Cc2ccc3c(c2)OCO3)CC1 (centres undefined),5.62µM*,1.2%,-9.9%,11.8%,-12.0%,-60.3*
Cc1nc(N2CCN(c3ccccn3)CC2)c2c(C)c(C(=O)Nc3ccc(F)cc3Cl)sc2n1,11.2µM*,nt,nt,nt,nt,?
COc1ccc(C2=NN(CC(=O)NCCc3ccccc3)C(=O)CC2)cc1,5.0%,-0.3%[46.1 µM],-6.2%,nt,-7.1%,74.9
COC(=O)c1cc(C(=O)N2CCN(c3cccc(Cl)c3)CC2)cc([N+](=O)[O-])c1,-23.8%,?,?,?,-23.2%,-67.6*
O=C(Nc1nccs1)c1ccc2ccccc2n1,21.2%,8.91µM*,-5.2%,?,15.1%,106.5
COc1ccc(NC(=O)c2ccco2)cc1NC(=O)C(C)Oc1ccc(Cl)cc1Cl (centres undefined),?,?,-13.1%,?,-14.0%,-80.1*
Cc1c(Cl)cccc1Nc1nc(N)nc(CSCCO)n1,-7.6%,13.6%,15.7%,3.9%,17.8%,19.0
CCSc1nnc(NC(=O)C2CCN(C(=O)c3ccco3)CC2)s1,nt,nt,-3.4%,nt,-14.4%,nt
CN1C/C(=C/c2ccc(B(O)O)cc2)C(=O)/C(=C/c2ccc(B(O)O)cc2)C1,28.2µM*,nt,nt,nt,nt,nt
CC(C)CC(NS(=O)(=O)c1cccc(C(=O)O)c1)C(=O)O (centres undefined),1.3%,?,i,-3.2%,-5.8%,97.2
O=c1[nH]c(NC2CCN(S(=O)(=O)c3ccccc3C(F)(F)F)CC2)nc2c1CCCC2,?,?,-22.3%,?,-29.5%,-25.6

# Bioassay records deposited in PubChem BioAssay by National Center for Advancing Translational Sciences (NCATS).
